Source: PubChem (National Center for Advancing Translational Sciences (NCATS))
DT40 TDP1 CPT: qHTS for Inhibitors of human tyrosyl-DNA phosphodiesterase 1 (TDP1): qHTS in cells in presence of CPT; chicken DT40 Tdp1-/-;hTDP1 cells + 20 nM CPT, ATP luminescence, 48 h; Potency, µM (series often up to 46.2 µM), usual class: inhibitors; 420,000 tested, 12% active; note: nearly all actives have a fitted effect of over 55% in size
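Cell growth measured by CellTiter-Glo luminescence after a minimum 48 h, 37 C compound exposure with 20 nM CPT in Tdp1-knockout DT40 cells stably expressing hTDP1, seeded 400/well; qHTS titration format.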
IL-1B inflam inh: qHTS for Inhibitors of Inflammasome Signaling: IL-1-beta AlphaLISA Primary Screen; THP-1 LPS/ATP IL-1B secretion, AlphaLISA, 16 h; stronger effect = lower value; activity change, % at 57.5 µM; 360,000 tested, 4.7% active; AID 743279, 2014; in the data active = activity change below about -50%; inconclusive = mostly about -30% to -49%
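Secreted IL-1B measured by AlphaLISA bead assay after 16 h compound exposure of THP-1 cells; compounds (final up to 57.5 uM) added 1 h before LPS (250 ng/mL) and ATP (1.25 mM) stimulation; lower signal means less secretion.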
HT1080-NT tox: qHTS for induction of synthetic lethality in tumor cells producing 2HG: qHTS for the HT-1080-NT fibrosarcoma cell line. HT-1080-NT fibrosarcoma viability, CellTiter-Glo ATP luminescence, 48 h. Potency, µM (highest dose often 46.1 µM), usual class: cytotoxic. 360,000 tested, 1.6% active;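 note: NT is the 2HG producing partner of a matched IDH1 knockdown line; nearly all actives have a fitted effect of over 55% in size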
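Compounds were tested in concentration-response format on HT-1080-NT cells for 48 hours at 37 degrees C. Cell viability came from CellTiter-Glo luminescence; curves were classified by r2, response magnitude and activity.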
TDP1 cell noCPT: qHTS for Inhibitors of human tyrosyl-DNA phosphodiesterase 1 (TDP1): qHTS in cells in absence of CPT; DT40 Tdp1-/- hTDP1 cells, no CPT, ATP luminescence, 48 h; Potency, µM (titrated, usually from 46.2 µM), usual class: inhibitors; 420,000 tested, 15% active; AID 686978, 2013; note: nearly all actives have a fitted effect of over 55% in size
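Cells were dispensed at 400 per well, compounds added by pin tool, plates incubated ≥48 hr at 37 °C, then CellTiter-Glo added for 30 min at room temperature before luminescence reading. Line: DT40 Tdp1-/- complemented with hTDP1; camptothecin omitted.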
HT1080 IDH1KD tx: qHTS for induction of synthetic lethality in tumor cells producing 2HG: qHTS for the HT-1080-IDH1KD cell line. HT-1080 IDH1 knockdown viability, ATP luminescence, 48 h. Potency, µM (series often up to 46.1 µM), actives largely listed as cytotoxic. 360,000 tested, 2% active. AID 686971, 2013
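Using the IDH1-knockdown HT-1080 line run in the same batch and compound series as the NT line, viability after 48 h at 37 °C was determined by CellTiter-Glo luminescence and expressed as % activity.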
Each line names hits and unclear results; the compound was inactive in the other large screens. Most compounds without a hit are left out; they make up all but 19% or so of the library. Unless noted, calls come from the whole dose curve; as a rule, active = well fitted curve in the direction sought with a large enough effect; inconclusive = small, poorly fitted or top-dose-only effect, or another doubt; inactive = no such curve, though single readings can be large; an effect the other way counts as inactive or inconclusive.

C=C1C=C(C(F)F)n2ncc(C(=O)N3CCN(c4ccccn4)CC3)c2N1	none (no result: IL-1B inflam inh, HT1080-NT tox, HT1080 IDH1KD tx)
CCOc1ccc(OCc2ccc(C(=O)NC(C)(C)C)o2)cc1	DT40 TDP1 CPT 7.31µM, IL-1B inflam inh inconclusive, TDP1 cell noCPT inconclusive
CN(C)c1cc(-c2cccc(C(F)(F)F)c2)oc(=O)c1Cl	TDP1 cell noCPT inconclusive
COc1ccc(/C=C(/NC(=O)c2ccccc2)C(=O)N2CCOCC2)cc1OC	IL-1B inflam inh -67.4
COc1ccc(OC)c(NC(=O)COc2coc(CN3CCCc4ccccc43)cc2=O)c1	DT40 TDP1 CPT inconclusive, TDP1 cell noCPT inconclusive, HT1080 IDH1KD tx inconclusive
CN(C[C@H](Cc1ccccc1)N(C[C@H](Cc1ccccc1)N(CCc1cc(C(F)(F)F)cc(C(F)(F)F)c1)N=O)N=O)N=O	DT40 TDP1 CPT inconclusive, TDP1 cell noCPT 21µM
CC(C)CCCN1C(Nc2ccccc2)=NC[C@@H]1Cc1ccccc1	DT40 TDP1 CPT inconclusive, IL-1B inflam inh inconclusive, TDP1 cell noCPT 16µM
O=C(CCN1CCN(C/C=C/c2ccccc2)CC1)Nc1ccc(Cl)cc1	none
N#Cc1ccc(NC2c3ccccc3CC2O)cc1 (centres undefined)	DT40 TDP1 CPT inconclusive, TDP1 cell noCPT inconclusive
CCOC(=O)c1sc(NC(=O)c2ccccc2OC)nc1C	DT40 TDP1 CPT 8.2µM, TDP1 cell noCPT inconclusive
CCc1nc2ccc(C(=O)N(C)C(C)C)cn2c1N(CCC(C)C)CCN(C)C	none
COc1cccc(C(NC(C)=O)c2nc(-c3cccc(O)c3)cs2)c1 (centres undefined)	DT40 TDP1 CPT 23µM, HT1080-NT tox inconclusive, TDP1 cell noCPT 18µM
O=C(C[n+]1ccccc1)N/N=C/c1ccccc1Cl	none
COc1ccc(-n2nc([N+](=O)[O-])c(=NCCCN3CCCC3=O)n2O)cc1	DT40 TDP1 CPT inconclusive, TDP1 cell noCPT inconclusive
O=C1CCCC2=C1C(c1ccc3c(c1)OCO3)c1c([nH]n(-c3ccccc3)c1=O)N2 (centres undefined)	TDP1 cell noCPT 13µM
O=C(CN(C(=O)CCC(=O)Nc1ccccn1)c1ccccc1F)NCc1ccc2c(c1)OCO2	none
CCc1nn2c(=O)c(S(=O)(=O)Nc3ccc(C)c(C)c3)c(C)nc2s1	DT40 TDP1 CPT inconclusive, TDP1 cell noCPT 23.1µM (no result: IL-1B inflam inh, HT1080-NT tox, HT1080 IDH1KD tx)
CN(CC(CC(=O)Nc1nncs1)c1ccccc1)S(=O)(=O)c1ccc(Br)cc1 (centres undefined)	DT40 TDP1 CPT 16µM, TDP1 cell noCPT inconclusive
COc1ccc2[nH]c(CN3CCN(CC(C)C)C(CCO)C3)c(C)c2c1 (centres undefined)	IL-1B inflam inh -96.1, TDP1 cell noCPT 23.1µM
CC(C)c1ccc(NC(=O)C2CCC(CNC(=O)[C@@H]3Cc4ccccc4CN3)CC2)cc1 (some centres undefined)	DT40 TDP1 CPT inconclusive, HT1080-NT tox inconclusive, TDP1 cell noCPT inconclusive, HT1080 IDH1KD tx inconclusive
Oc1c(C(Nc2nc3ccccc3s2)c2ccco2)ccc2cccnc12 (centres undefined)	DT40 TDP1 CPT 3.7µM, IL-1B inflam inh -99, TDP1 cell noCPT 5.2µM, HT1080 IDH1KD tx inconclusive
CCO[C@H]1OC(C(=O)N2CCN(Cc3ccccc3)CC2)=C[C@@H](C2CCCCC2)[C@@H]1CCCO	DT40 TDP1 CPT 9.2µM, IL-1B inflam inh -60, TDP1 cell noCPT 9.2µM
Cn1cccc1C(=O)N1CCC2(CCN(Cc3ccncc3)CC2)CC1	none (no result: IL-1B inflam inh, HT1080-NT tox, HT1080 IDH1KD tx)
CCCn1c(=O)n(C)c(=O)c2c(SCc3cc(C(C)=O)ccc3OCC)nc(C3CC3)nc21	DT40 TDP1 CPT 20.6µM, TDP1 cell noCPT 25.9µM
COc1ccc(OCCN2CCC(C(=O)NC(c3ccc(Cl)cc3)c3ncccc3C)CC2)cc1 (centres undefined)	DT40 TDP1 CPT 23.1µM, HT1080-NT tox inconclusive, TDP1 cell noCPT inconclusive, HT1080 IDH1KD tx 20.6µM (no result: IL-1B inflam inh)
C=C[C@@]1(C)C[C@H](OC(=O)CSC(C)(C)CNC(=O)[C@@H](N)C(C)C)[C@@]2(C)C(C)CC[C@@]3(CCC(=O)[C@@H]32)[C@H](C)[C@H]1O (some centres undefined)	DT40 TDP1 CPT 0.11µM, TDP1 cell noCPT 0.079µM (no result: IL-1B inflam inh, HT1080-NT tox, HT1080 IDH1KD tx)
CCn1c2ccccc2c2cc(NS(=O)(=O)c3ccccc3C)ccc21	DT40 TDP1 CPT inconclusive, HT1080-NT tox inconclusive, TDP1 cell noCPT 20.6µM, HT1080 IDH1KD tx inconclusive
CC(=O)N1CCc2cc(S(=O)(=O)NC(CC(C)C)C(=O)N3CCn4c3nc3ccccc34)ccc21 (centres undefined)	none
COc1ccc(O)c(C(=O)c2cnc3c(c2)CN(C)C(=O)N3)c1	DT40 TDP1 CPT 18.4µM, TDP1 cell noCPT 18.4µM
Cc1ccccc1NC(=O)Nc1ccccc1Br	DT40 TDP1 CPT 10µM, TDP1 cell noCPT inconclusive
CCOC(=O)[C@]12CCCC=C1N(Cc1ccc(Cl)cc1Cl)C(=O)[C@H](CC(=O)NCCCCc1ccccc1)C2	DT40 TDP1 CPT inconclusive, HT1080-NT tox inconclusive, TDP1 cell noCPT inconclusive, HT1080 IDH1KD tx inconclusive
CCc1nc2sc3ccccc3c(=O)c2c(=O)n1Cc1ccco1	DT40 TDP1 CPT inconclusive, HT1080-NT tox inconclusive, HT1080 IDH1KD tx 26µM
COc1ccc(-c2cccc(NS(=O)(=O)c3ccc(NC(C)=O)cc3)c2)nn1	DT40 TDP1 CPT 18µM, TDP1 cell noCPT 15µM (no result: IL-1B inflam inh, HT1080-NT tox, HT1080 IDH1KD tx)
CCc1cccc(NC(=O)C2CCCN2S(=O)(=O)c2ccccc2C(F)(F)F)c1 (centres undefined)	DT40 TDP1 CPT inconclusive, TDP1 cell noCPT 21µM
CCN(C(=O)CCS(=O)(=O)c1cccc2nonc12)c1ccc(C)c(C)c1	DT40 TDP1 CPT inconclusive, TDP1 cell noCPT inconclusive
O=C(CSc1cc(Cl)ccc1Cl)NC1CCCc2ccccc21 (centres undefined)	DT40 TDP1 CPT inconclusive, TDP1 cell noCPT inconclusive
CCN(CC)CCNC(=O)c1ccc(NC(=O)c2ccc(-n3cncn3)c([N+](=O)[O-])c2)cc1	none
COCCn1c(SCC(=O)N2CC(=O)Nc3ccccc32)nc2ccccc21	none
CCOC(=O)N1CCN(S(=O)(=O)/C=C/c2ccccc2)CC1	none
CCOC(=O)c1c(NC(=O)C2CCCN(S(=O)(=O)c3ccccc3)C2)sc2c1CCCC2 (centres undefined)	DT40 TDP1 CPT 8.2µM, TDP1 cell noCPT 9.2µM, HT1080 IDH1KD tx inconclusive
COc1ccccc1NC(=S)N(Cc1cccnc1)Cc1ccco1	none
CC1=CC(C)C2(COC(c3ccc[n+](C)c3)OC2)C(C)C1 (centres undefined)	DT40 TDP1 CPT 5.8µM, TDP1 cell noCPT 3.7µM
CC(C)CCNC(=O)CN(Cc1ccco1)C(=O)c1snc(C(N)=O)c1N	none
Cc1ccc(C(=O)N2CCCC2(C)C(=O)NCC(C)C)cc1F (centres undefined)	none
